hiPSC survival = enhancers of single-cell hiPSC survival, primary screen, ATPlite luminescence | survival enhancement, % at 20 µM | 360,000 compounds, 0.044% hits | 100% = ROCK inhibitor wells, 0% = DMSO; in the data active = survival enhancement above about 18%;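 also: cells exposed to compounds for 16 hours before the ATP read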
KKLEB cytotox = cytotoxicity in KKLEB CF airway cells, primary screen, cytotoxicity control for CF NF-kB inhibitor project, cell-based, uHTS, fluorescence assay plates. KKLEB CF airway cells viability, ATPlite luminescence, overnight; hits give low values; cells stimulated with P. aeruginosa culture filtrate. activity change (cytotoxicity), % at 5 µM. 360,000 compounds, 0.36% hits;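 active = corrected activity change at or below -50% at 5 µM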
CF NFkB block = inhibitors of PAF-induced NF-kB signaling, primary screen, cell-based, GFP fluorescence, uHTS | KKLEB NF-kB-GFP reporter, GFP fluorescence overnight | inhibition, % at 5 µM | 360,000 compounds, 0.86% hits;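 active = at least 50% inhibition at 5 µM, scaled per plate between neutral and stimulator controls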;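 also: PAF is a Pseudomonas aeruginosa culture filtrate used as stimulus; plate controls were PAF-stimulated DMSO wells for no effect and unstimulated DMSO wells for full effect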
TWEAK Fn14 block = inhibitors of TWEAK-Fn14 signaling, primary screen, luciferase reporter cells, uHTS; inhibition, % at 10 µM; 360,000 compounds, 2% hits; AID 1159606, 2016; TWEAK-stimulated Fn14 reporter cells, luciferase luminescence, 8 h; in the data active = inhibition above about 50%
HIF-2a inh = HIF-2a reporter inhibitors, primary screen, luminescence, 786-0 RCC cells; 360,000 compounds, 0.72% hits; inhibition, % at 18.8 µM; 786-0 RCC cells HIF-2a reporter, luciferase luminescence, overnight;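 active = inhibition of the luminescence signal of 40% or more relative to plate controls, in a single-dose primary screen at 18.75 µM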
LGR2 inh = inhibitors of bursicon-induced LGR2 CRE-luciferase signal, primary screen, cell-based, HEK293, CRE-luciferase reporter, bursicon stimulation; inhibition, % at 9.99 µM; AID 720647, 2013; Drosophila bursicon receptor LGR2 (rickets); 380,000 compounds, 0.35% hits; bursicon-stimulated, 4 h;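 active = drop in luminescence signal, shown as inhibition above about 50% in the replicate tests, limit read from the data, passing the limit was not always enough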;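 also: agonist challenge used bursicon conditioned medium at about half maximal strength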
An asterisk follows results filed as active; · = no result shown. Most compounds without a hit are left out; they make up all but 2.3% or so of the library.

SMILES	hiPSC survival	KKLEB cytotox	CF NFkB block	TWEAK Fn14 block	HIF-2a inh	LGR2 inh
O=C1C=CC(=O)N1Cc1ccccc1	-4	-21	76*	0	1	·
O=C(Nc1ccccc1C(=O)NCCCN1CCOCC1)c1ccc(F)cc1F	0	0	9	4	11	11
O=[N+]([O-])c1ccc(NC(=S)N2CCN(c3ccccc3)CC2)cc1	-1	-4	16	56*	-6	4
C[C@@H]1CN([C@H](C)CO)C(=O)c2cc(Br)cnc2O[C@@H]1CN(C)C(=O)C1CCCCC1	·	·	·	·	·	-14
CO[C@@H]1CC[C@@H]2CCOc3ccc(C#N)cc3C(=O)N(C)C[C@H](C)C(=O)N(C)C[C@@H]1O2	·	·	·	·	·	-7
O=C(NCCc1c[nH]c2ccccc12)C(=O)NCC(c1ccco1)N1CCN(c2ccccc2)CC1 (configuration not stated)	-1	3	0	25	9	-3
COc1ccc(C(=O)NC(=S)NNC(=O)COc2ccccc2)cc1	2	10	12	63*	16	41
COc1cc(NCc2ccccc2O)c2ncccc2c1	0	-5	1	15	-31	-10
O=C(/C=C/c1ccc2c(c1)OCCCO2)c1ccccc1O	-2	-22	33	75*	-158	-14
COCCCNC(=O)/C(C#N)=C/c1cccc(NC(=O)c2ccccc2Cl)c1	-1	-21	24	13	21	1
O=C(OCc1cc2ccccc2[nH]c1=O)c1cccs1	4	13	7	57*	18	-14
CCC(C)(C)c1ccc(Oc2cccc(C(=O)O)c2)cc1	-1	-5	-12	-19	25	-34
CN(Cc1ccccc1F)c1ncnc2sccc12	0	-5	7	51*	7	-1
C[C@@H](NC(=O)C[C@@H]1CC[C@H]2[C@@H](COC[C@H](O)CN2C(=O)Nc2ccccc2)O1)c1ccccc1	·	·	·	·	·	-2
O=C(NCCc1cccs1)c1ccc(Cl)cc1	0	-3	5	59*	-106	10
COc1ccc(CNC(=O)C[C@@H]2C=C[C@H](NC(=O)c3ccc4c(c3)OCO4)[C@@H](CO)O2)cc1	·	·	·	·	·	5
O=c1c2ccc(F)cc2sn1-c1ccccc1	-2	5	54*	1	-47	-1
CC(=O)OC[C@]12CC[C@H]3[C@@](C)(CC[C@H]4C(C)(C)CCC[C@]34C)[C@@H]1CC(C1=CC(=O)OC1O)O2 (some centres not stated)	-4	-81*	92*	108*	89*	·
Cc1ccc(-c2ccc(CCC(=O)O)n2NC(=O)c2ccco2)cc1	0	5	-15	77*	-23	·
COC(=O)C1=C(C(=O)OC)[C@@H]2N(Cc3ccccc3)c3ccccc3[C@@]23C[C@@H](C(=O)OC)N(C(=O)COCc2ccccc2)C3=N1	1	0	23	51*	18	·
COc1ccc2oc(C(=O)Nc3ccccn3)c(C)c2c1	0	0	-40	52*	-91	-24
N#CC1=C(N)C(C#N)(C#N)C(c2cccnc2)C2CC(c3ccccc3)CC=C12 (configuration not stated)	1	-22	69*	61*	16	·
COc1ccc(C(=O)c2coc3ccc(O)cc23)cc1	-1	8	16	56*	-134	37
C[C@H](CO)N1C[C@H](C)[C@@H](CN(C)Cc2ccccc2)Oc2c(NC(=O)c3cnccn3)cccc2C1=O	·	·	·	·	·	5
O=[N+]([O-])c1cnccc1Nc1cccc(F)c1	1	-7	-8	-12	-3	·
SMILES	hiPSC survival	KKLEB cytotox	CF NFkB block	TWEAK Fn14 block	HIF-2a inh	LGR2 inh
CCN1C=CC(=C2C(=O)c3ccccc3C2=O)C=C1	-5	-46	-11	101*	87*	·
CO[C@H]1CN(C)C(=O)c2cc(NC(=O)Nc3c(C)noc3C)ccc2OC[C@H](C)N(C)C[C@@H]1C	·	·	·	·	·	11
C[C@H]1CCCCO[C@@H](CN(C)C(=O)Nc2ccc3c(c2)OCO3)[C@@H](C)CN([C@@H](C)CO)C(=O)c2cc(NS(C)(=O)=O)ccc2O1	·	·	·	·	·	2
O=C(C1CCCC1)N1CC(=O)N2[C@@H](CO)[C@H](c3ccc(C#Cc4cccc(F)c4)cc3)[C@@H]2C1	·	·	·	·	·	-23
CN(C)CCCNC(=O)C[C@H]1CC[C@H](NS(=O)(=O)c2ccccc2)[C@H](CO)O1	·	·	·	·	·	-5
COc1cccc2c1C(=O)c1c(O)c3c(c(O)c1C2=O)CC(O)(C(=O)CO)CC3OC1CC(N(C)C)C(O)C(C)O1 (configuration not stated)	-4	-37	76*	97*	38	·
COc1ccc(NC(=O)CSCC(=O)NCc2ccco2)cc1	0	2	9	13	10	-16
O=C(NCc1ccco1)c1cccc2ccccc12	5	-1	-5	-1	-1	·
CC[C@H](C)Cc1cn([C@@H](CCCCNC(=O)OC(C)(C)C)C(=O)NCCCCCCCCCCC(=O)N2CCN(C(=O)OC(C)(C)C)CC2)nn1	1	-7	0	59*	1	·
COc1ccc2c(C)c(Cl)c(=O)oc2c1	-1	10	-23	-16	-9	11
CO[C@H]1CN(C)C(=O)c2ccc(NC(C)=O)cc2OC[C@H](C)N(Cc2ccccc2F)C[C@@H]1C	·	·	·	·	·	5
CCOC(=O)O[C@]1(C(=O)COC(=O)CC)CC[C@H]2[C@@H]3CCC4=CC(=O)C=C[C@]4(C)[C@H]3[C@@H](O)C[C@@]21C	1	9	77*	8	16	2
CN(C)C(=O)C[C@@H]1CC[C@@H]2[C@H](COC[C@H](O)CN2C(=O)C2CCCC2)O1	·	·	·	·	·	-8
CC1CCN(c2ncnc3c2cnn3-c2ccccc2)CC1	-3	-30	-25	-5	-222	-59
COc1ccccc1-c1cn(CC[C@@H]2CC[C@@H](NC(=O)NC(C)C)[C@H](CO)O2)nn1	·	·	·	·	·	4
COc1cc2cc3c(N)c(C(=O)NCc4ccco4)sc3nc2cc1OC	1	-7	-5	3	-9	·
O=C(O)c1cccc(NC(=O)c2cccc(NC(=O)C3CCCO3)c2)c1 (configuration not stated)	0	1	-20	23	47*	·
CC(C)c1ccc(S(=O)(=O)/N=C2\C=C(NS(=O)(=O)c3ccccc3)C(=O)c3ccccc32)cc1	2	-3	74*	0	-13	26

Source: PubChem BioAssay
